Assay outcomes as filed in PubChem.
JMJD2A Tudor inh = JMJD2A Tudor domain (human) inhibition | 4.4% of 390,000 active | AID 504339 | AlphaScreen JMJD2A-Tudor / H3K4me3 peptide binding | Potency, µM (titrated, usually from 114 µM), hits mostly inhibitors; note: nearly all actives have a fitted effect of over 50% in size
G9a block = blocks human histone lysine methyltransferase G9a; Potency, µM (top dose mostly 102 µM), actives largely listed as inhibitors; 8.8% of 350,000 active; Q96KQ7; G9a H3K9 monomethylation, AlphaScreen, 2 h; note: nearly all actives have a fitted effect of over 75% in size
Target sequence (Q96KQ7 913-1193 limits assumed): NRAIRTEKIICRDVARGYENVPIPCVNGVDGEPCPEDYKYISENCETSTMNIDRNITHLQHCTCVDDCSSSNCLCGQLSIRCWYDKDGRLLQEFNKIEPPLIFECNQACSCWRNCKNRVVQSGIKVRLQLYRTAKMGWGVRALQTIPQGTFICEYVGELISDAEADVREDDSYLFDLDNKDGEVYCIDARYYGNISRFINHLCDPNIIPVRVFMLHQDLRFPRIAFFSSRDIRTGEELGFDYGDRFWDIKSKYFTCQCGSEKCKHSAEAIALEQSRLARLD
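Methyltransferase reactions run at room temperature for 2 h (20 nM enzyme, 500 nM biotin-H3K9 peptide, 20 uM SAM) after a 15 min compound preincubation; product detected by AlphaScreen beads and anti-H3K9me1 antibody.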
BAZ2B block = inhibitors of human BAZ2B bromodomain. Q9UIF8. AlphaScreen BAZ2B-H3K14Ac peptide displacement. Potency, µM (series often up to 114 µM), hits mostly inhibitors. 4.4% of 360,000 active. AID 504333; note: nearly all actives have a fitted effect of over 60% in size
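Complex of BAZ2B and biotin-H3K14Ac (50 nM apiece) forms over 30 min at RT, then faces library compounds up to 110 uM for another 30 min; AlphaScreen beads added, 20 min dark incubation, luminescence read.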
Sfp inh = Sfp phosphopantetheinyl transferase inhibition | Q9F4F7 | Biochemical Sfp PPTase activity, qHTS | Potency, µM, most hits filed as inhibitors | 3.5% of 310,000 active | AID 1490;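 note: the enzyme is Sfp with the accession as filed and its product quenches rhodamine fluorescence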
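Fluorescence-quenching assay: 15 nM Sfp-PPTase preincubated 15 min at room temperature with compound, then 5 uM rhodamine-CoA and 12.5 uM BHQ-2-labelled YbbR peptide added. Fluorescence (ex 525/em 598 nm) read at start and after 30 min; difference gives rate.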
PLK1 PBD inh = blocks phosphopeptide binding to human PLK1 polo-box domain; P53350; Plk1 PBD binding of FITC phosphopeptide, fluorescence polarization; Potency, µM, actives largely listed as inhibitors; 2.8% of 360,000 active; AID 720504; note: series mostly up to about 57 µM; nearly all actives have a fitted effect of over 65% in size
HP1b binding inh = HP1-beta chromodomain-methylated histone interaction inhibition; Potency, µM (doses to about 114 µM), actives largely listed as inhibitors; AlphaScreen HP1-beta / biotin-H3K9me3 peptide binding; 0.56% of 390,000 active; note: nearly all actives have a fitted effect of over 70% in size
Target sequence (P83916 whole entry, looked up): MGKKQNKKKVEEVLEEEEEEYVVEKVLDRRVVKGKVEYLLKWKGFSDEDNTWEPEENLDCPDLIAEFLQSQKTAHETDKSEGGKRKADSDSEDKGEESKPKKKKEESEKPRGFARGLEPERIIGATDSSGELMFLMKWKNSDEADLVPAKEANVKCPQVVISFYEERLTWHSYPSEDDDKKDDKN
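HP1-beta protein (50 nM final) preincubated 30 min at room temperature with biotinylated H3(1-18)K9me3 peptide (50 nM) in PBS pH 7.4, 0.01% Tween-20, then compound added for 30 min. AlphaScreen streptavidin donor/nickel chelate acceptor beads (10 ug/mL final), 30 min dark, luminescence read.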
Hits are given with their value; - = inactive; ? = inconclusive; . = no result shown; [ ] = dose if it differs, or a comment. In the library only some 12% were active in any assay of this set; here they are far more common. Calls come from the whole dose curve; as a rule, active = well fitted curve in the direction sought with a large enough effect; inconclusive = small, poorly fitted or top-dose-only effect, or another doubt; inactive = no such curve, though single readings can be large; an effect the other way counts as inactive or inconclusive.

SMILES	JMJD2A Tudor inh	G9a block	BAZ2B block	Sfp inh	PLK1 PBD inh	HP1b binding inh
COc1ccc(/C(=N\Nc2ccccc2C(=O)O)c2ccccc2)cc1	?	35µM	-	-	?	-
O=C1/C(=C/c2cccnc2)SC(=S)N1CC1CCCO1 (stereo not given)	-	-	-	-	-	-
C=CC1CN(C(=O)OCC(Cl)(Cl)Cl)C2CC3c4ccc(OC)cc4NC3C3CC1C2CO3 (stereo not given)	?	.	.	.	-	-
CCOC(=O)c1cc(-c2ccc(C)cc2)n(CCC(=O)NCCN(C)C)c1C	?	?	50µM	-	-	-
Cn1c(N)c(C(=O)CSc2n[nH]c(-c3ccccc3)n2)c(=O)n(C)c1=O	-	-[12.7 µM]	-	.	-	-
O=C1COc2ccc(-c3csc(NCC4CCCO4)n3)cc2N1 (stereo not given)	-	?	-	-	-	-
Cc1cc(S(=O)(=O)Nc2nc(CN3CCOCC3)nc3sc4c(c23)CCC4)cc(C)c1C	-	45µM	?	.	?	-
N/C(=N\OC(=O)COc1ccc2ccccc2c1Br)c1ccncc1	.	-	-	45µM	.	.
CC12CCC(=O)N1C(C(=O)NCCN1C(=O)S/C(=C\c3ccccc3Cl)C1=O)CS2 (stereo not given)	-	-[12.7 µM]	-	.	-	-
COC(=O)NC(/C=C/c1ccco1)[C@@]1(C(=O)OC)CCCC1=O (stereo not given in full)	.	.	.	-	.	.
CN(CC(=O)Nc1ccc(Cl)c(S(=O)(=O)N2CCOCC2)c1)C(=O)c1ccc(C#N)cc1	-	?	-	.	-	-
CCN(CC)C(=O)CN(C)S(=O)(=O)c1cccc2nsnc12	-	-	-	-	-	-
CNC(=O)c1cc(Oc2ccc(NC(=O)c3[nH]c(-c4ccccc4)c4c3C(=O)N(C)C4=O)cc2)ccn1	.	.	.	.	-	.
Cc1ncc(CO)c(/C=N/NC(=O)c2cc(O)c(O)c(O)c2)c1O	.	?	10µM	20µM	.	.
Cn1c(=O)[nH]c(NC2CCCCC2)c(N=O)c1=O	89µM	?	?	-	-	-
CN(C)Cc1nc2ccccc2c(=O)n1Cc1nc(-c2cc3ccccc3o2)cs1	50.1µM	?	?	?	18.9µM	-
COc1ccccc1C(c1nnnn1CCc1ccccc1)N1CCN(c2ccccc2)CC1 (stereo not given)	-	?	-	-	-	-
Cc1ccc(S(=O)(=O)N2CCN(C(=O)CCc3c[nH]c4ccccc34)CC2)cc1	-	-	-	.	-	-
COc1ccc(CCN2CC(C(=O)NCC(=O)Nc3ccc(F)c(F)c3)CC2=O)cc1OC (stereo not given)	-	-[0.501 µM]	-	.	-	-
CN(C(=O)c1sc2nc(N3CCOCC3)c3c(c2c1N)CCCC3)c1ccccc1	-	?	-	?	-	-
O=C(c1ccncc1)N(c1ccc2oc3c(c2c1)CCCC3)S(=O)(=O)c1ccc(F)cc1	-	79µM	?	-	-	-
CSCC[C@H](NC(=O)CNC(=O)CNC(=O)[C@H](CO)NC(=O)[C@H](CCCNC(=N)N)NC(=O)[C@H](CO)NC(=O)[C@H](CC(C)C)NC(=O)[C@H](CC(C)C)NC(=O)CNC(=O)[C@H](C)NC(=O)[C@H](CC(C)C)NC(=O)[C@H](CCCNC(=N)N)NC(=O)[C@H](Cc1cnc[nH]1)NC(=O)[C@@H](NC(=O)[C@@H](N)C(C)C)[C@@H](C)O)C(=O)N[C@H](C(=O)N[C@@H](CCCCN)C(=O)N[C@@H](CO)C(=O)N[C@@H](CC(N)=O)C(=O)N[C@@H](Cc1ccccc1)C(=O)N[C@H](C(=O)N1CCC[C@H]1C(=O)N[C@H](C(=O)N[C@@H](CC(N)=O)C(=O)N[C@H](C(=O)NCC(=O)N[C@@H](CO)C(=O)N[C@@H](CCCCN)C(=O)N[C@@H](C)C(=O)N[C@@H](Cc1ccccc1)C(N)=O)C(C)C)[C@@H](C)O)C(C)C)C(C)C	.	.	.	-	.	.
COc1cc(CN2CCN(S(=O)(=O)c3ccc(NC(C)=O)cc3)CC2)cc(OC)c1OC	22µM	25µM	50µM	.	.	?
CC(=O)NC1=NN(C(C)=O)C(c2ccccc2)S1 (stereo not given)	11.2µM	-	-	-	4.74µM	-
CN(CC(=O)Nc1cccc(F)c1)C(=O)c1cccc2ccccc12	-	-	-	.	-	-
SMILES	JMJD2A Tudor inh	G9a block	BAZ2B block	Sfp inh	PLK1 PBD inh	HP1b binding inh
O=C(CSc1nnc2scc(-c3ccc(Cl)cc3)n12)NCc1ccco1	-	-	-	-	-	-
c1ccc2cc(OCCCn3ccnc3)ccc2c1	4µM	25µM	50µM	-	-	?
Cc1ccc(NC(=S)c2nc3ccccc3[nH]2)c(C)c1	?	?	28.2µM	-	?	?
COc1ccc(CCNS(=O)(=O)c2cccc([N+](=O)[O-])c2)cc1OC	-	.	-	-	-	-
COc1ccc(/C=C/C(=O)NC(=S)NN2CCCCC2c2cccnc2)cc1OC (stereo not given)	-	31.6µM	-	-	?	-
c1ccc(Nc2ncnc3[nH]ncc23)cc1	-	50.1µM	-	-	-	-
COC(=O)c1ccc(C2NCCc3cc(OC)c(OC)cc32)cc1 (stereo not given)	-	-	-	-	-	-
CCOc1ccc(-c2n[nH]c(=S)c3ccccc23)cc1	-	-	-	-	-	-
CC[C@H](NC(C)C)[C@H](O)c1ccc(O)c(O)c1	.	-[12.7 µM]	.	-	.	.
CCCC[C@@H]1C[C@H]1C(NC(=O)c1cccs1)c1ccc(Cl)cc1 (stereo not given in full)	.	.	.	-	.	.
CCOC(=O)c1c(NC(=O)CSc2nc3ccccc3s2)sc(C(C)=O)c1C	-	-	-	-	-	-
CN(C1=C(N2CCOCC2)C(=O)c2ccccc2C1=O)c1ccccc1	16µM	10µM	10µM	-	-	35µM
O=C(O)c1cc(N/N=C/c2ccc3c(c2)OCO3)ccc1Cl	-	50µM	?	-	-	-
COc1ccccc1NC(=O)Nc1ccccc1Br	-	-	-	-	11.9µM	-
Cc1cc(=O)[nH]c(N=N/C(=N/Nc2ccccc2C)c2ccccc2)n1	?	28µM	?	-	-	?
Cc1c(C(=O)N2CCN(S(=O)(=O)c3cc(F)ccc3F)CC2)oc2ccccc12	-	?	79µM	.	-	-
COc1ccc(C2CC23N=C(c2ccccc2)OC3=O)cc1 (stereo not given)	-	-	-	-	16.8µM	-
N#Cc1nc(Nc2cc(F)cc(F)c2)c2ncn(CCCO)c2n1	-	.	.	.	.	.
O=C(COC(=O)c1cccc(Br)c1)NCCC1=CCCCC1	-	-	.	-	-	-
CN(C)c1nc(C(=O)O)nc(N2CCOCC2)n1	31.6µM	?	-	-	-	-
C=C(C)C(=O)c1cccs1	.	.	.	-	.	.
CCC1CCCCN1c1nc(-c2cccc(OC)c2O)nc2ccccc12 (stereo not given)	?	40µM	?	-	-	-
COC(=O)c1ccc2c(c1)SC1=C(CCCC1=O)N2	-	?	39.8µM	-	-	-
CCOc1cc(C(N)=O)cc(Cl)c1OCC	?	-[12.7 µM]	-	-	21µM	-
COc1ccc(N2CCN(C(=O)CCc3ccccc3)CC2)cc1	-	32µM	-	-	-	-
Nc1nc(Nc2ccccc2)nc(N2CCCC2)c1[N+](=O)[O-]	?	-	?	-	-	-
CCOc1ccc(Br)cc1S(=O)(=O)Nc1cccnc1	-	?	-	-	-	-
CCCCC(=O)N/N=C/c1ccc(-c2ccc([N+](=O)[O-])cc2)o1	-	-	-	-	-	-
CS(=O)(=O)c1ccc(C(=O)OCC#CCSc2nnc(-c3cccc4ccccc34)o2)cc1	-	.	.	.	.	.
CN(C)CCNC(=O)c1cccc2ccc(-c3ccc(-c4ccccc4)cc3)nc12	56µM	.	.	.	-	-
